This is part of a sample that, as a whole, favours compounds with a hit. Of some 83,000 tested, about 20% had one in any assay.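 Values shown are percent growth following 48 h exposure of cells in 96-well plates to a single concentration of compound; below 10 was considered active.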 Values without a mark were called inactive. Activity calls are given as the source filed them.

The test system of one experiment is CAKI-1 renal. As to the kind of experiment: NCI-60 one-dose screen, 48 h (100 = growth as untreated, 0 = no growth, -100 = all killed). Particulars: 10 µM unless noted.
As for `CC/C(=C(/c1ccc(Cl)cc1)c1ccc(OCCN2CCCC2)cc1)c1ccc(OC)cc1`, the growth is 82%.
Regarding `Nc1ncnc2c1N=C(c1ccc(Cl)cc1)CC(c1ccc3c(c1)OCO3)N2` (stereo not given), the growth is 84.1%.
For `N=C(N)c1ccc(-c2ccc(-c3ccc(F)cc3)o2)o1`, the growth was 31.3%.
For `CCCCC(=O)c1ccco1`, the growth is 90.2%.
As to `C/C(=C(/c1ccc(Cl)cc1)c1ccc(OCCN2CCCC2)cc1)c1ccc(Cl)cc1`, the growth is 88.5%.
For `COC(=O)c1c2c(c[n+]([O-])c1C)C(=O)C(NCc1ccccc1)=CC2=O`, the growth was 3.84% (active).
For `Fc1ccc(-c2nn(-c3ccccc3)cc2-c2nc3ccccc3o2)cc1`, the growth was 82.1%.
On the same count and under the same terms, under `COc1ccc2c3c([nH]c2c1)C(=O)c1nc(C)ccc1C3=O` stands 51.8%; under `CCN(C(=O)N1CCN(c2cc3c(cc2F)c(=O)c(C(=O)O)cn3C2CC2)CC1)c1nc(-c2ccc(Cl)cc2)cs1`, 6.12% (active); under `CCCNC(=O)Oc1ccc(/C(=C(/C)Cc2ccc(OC)cc2)c2ccc(OCCCN(C)C)cc2)cc1`, 101%.
For `CC(=O)OCc1nc(C#N)c(N(C)C)o1`, the growth is 92.7%.
With `Cn1ccnc1C(=O)C(=O)Nc1ccc(CC(=O)Nc2ccccc2)cc1`, the growth is 93.3%.
`O=C(CN1C(=O)CCC1=O)Nc1ncc(Cc2ccc(F)cc2)s1`: the growth was 91.5%.
On the same count and under the same terms, under `CNc1nc(S(=O)c2ccc(C#N)cc2)nc2ccccc12` (stereo not given) stands 39.9%; under `Cn1c(-c2ccc(Br)cc2)c(O)c(=O)c2c(F)cccc21`, 47.9%; under `CCN(CC)CCCN1C(=O)c2c(c(C)c3c(oc4cc(O)ccc43)c2C)C1=O`, -81% (active).
In the case of `Cn1ccc2c3c(ccc21)CC3=O`, the growth is 92.3%.
As to `O=C1N[C@@H]2NC(=[N+]3CCOCC3)N[C@@H]2N1`, the growth is 91.5%.
Regarding `CCCCCOc1ccc(C(=O)/C(Br)=C/C(=O)O)cc1`, the growth is 81.1%.
Same read-out and setting: to `O=C(/C=C/c1ccccc1)c1cccc(OCCCOc2cccc(C(=O)/C=C/c3ccccc3)c2)c1` belongs 86.4%.
Take `O=C(Cc1ccccc1)Nc1nc(O)c(/C=C2\C(=O)C=Cc3ccccc32)s1`: the growth was 85.3%.
`Nc1c(C(=O)Nc2ccncc2)sc2nc3c(cc12)CCCCCC3`: the growth is 98%.
Consider `COc1ccc(C(=O)Nc2cccc(C3CC(=O)c4c(cc(OC)c(OC)c4OC)O3)c2)cc1` (stereo not given), for which the growth is 33.3%.
In the case of `O=C(c1cc2ccccc2o1)c1nn(-c2ccccc2)/c(=N/N=Cc2cn(-c3ccccc3)nc2-c2cc3ccccc3oc2=O)s1`, the growth is 79.1%.
In the case of `CCCCCCCCCCCCCCCCCCOc1ccccc1CC(=O)NCC[N+]1(C)CCCC1`, the growth was 74%.
Take `O=C(CSc1nc(-c2ccccc2)[nH]c1S(=O)(=O)c1ccccc1)NC1CC1`: the growth is 99.2%.
For the molecule `CC(C)N1CCN(Cc2ccc3c(NNC(=O)c4ccccc4)nc4cc(F)ccc4n23)CC1`, the growth was 12.5%.
In the case of `O=S(=O)(NCCCNc1nccc(-c2c(-c3ccc(F)c(O)c3)nc3occn23)n1)c1ccccc1`, the growth is 96.5%.
On to `COc1cc(-c2csc(NC(=O)c3cc(-n4cnc(C)c4)cc(C(F)(F)F)c3)n2)cc(OC)c1OC`, for which the growth was 62.8%.
For the molecule `COc1cc2c(c(OC)c1OC)CCC(c1cccc(C(=O)Nc3cccc(Br)c3)c1)O2` (stereo not given), the growth is 57.8%.
`Cc1nn(-c2ccccc2)c(Oc2ccccn2)c1-c1nc2ccccc2s1`: the growth is 82.3%.
On to `CSc1nnc(-c2cnn3c2NC(c2ccccc2)C3)n1-c1ccc(C(F)(F)F)cc1` (stereo not given), for which the growth was 32%.
Still for that read-out and setting: under `Cc1ccc(-c2cc(-c3ccc(Cl)cc3)nc(NC(=O)c3cccnc3)n2)cc1` stands 94.2%; under `CC1=C(C(=O)OC(C)C)C(c2ccc3c(c2)OCO3)NC(=S)N1` (stereo not given), 93.8%; under `CCOC(=O)c1c2c(n3ccc(C)cc13)C(=O)c1ccccc1C2=O`, 80.1%.
For `O=S(=O)(NCCNc1cc(-c2c(-c3cccc(O)c3)nc3sccn23)ccn1)c1ccc(C(F)(F)F)cc1`, the growth was 29.3%.
On the same count and under the same terms, to `Cc1nc2ncnc(Cl)c2[nH]1` belongs 94.7%; to `N#Cc1nn(-c2cc(=O)[nH]c3ccc(Cl)cc23)c(N)c1C#N`, 101%; to `C#COc1cccc(Nc2ncnc3ncc(NC(=O)CCl)cc23)c1`, 36.4% [6.25 µM].
As to `COC(=O)[C@]1(C)CCC[C@]2(C)[C@H]3C[C@H]4C(C(C)C)=C[C@]3(CC[C@H]21)[C@H]1[C@@H]4[C@@H](OCCC#N)CC[C@@H]1OCCC#N`, the growth was 51.8%.

For another experiment, the system named is A498 renal. Described as above. To be noted: 10 µM unless noted.
As to `CC/C(=C(/c1ccc(Cl)cc1)c1ccc(OCCN2CCCC2)cc1)c1ccc(OC)cc1`, the growth is 108%.
As to `Nc1ncnc2c1N=C(c1ccc(Cl)cc1)CC(c1ccc3c(c1)OCO3)N2` (stereo not given), the growth is 99.5%.
On the same count and under the same terms, to `N=C(N)c1ccc(-c2ccc(-c3ccc(F)cc3)o2)o1` belongs 37.1%; to `CCCCC(=O)c1ccco1`, 74.6%; to `C/C(=C(/c1ccc(Cl)cc1)c1ccc(OCCN2CCCC2)cc1)c1ccc(Cl)cc1`, 97.9%.
In the case of `COC(=O)c1c2c(c[n+]([O-])c1C)C(=O)C(NCc1ccccc1)=CC2=O`, the growth is -4.89% (active).
Regarding `Fc1ccc(-c2nn(-c3ccccc3)cc2-c2nc3ccccc3o2)cc1`, the growth is 45.4%.
Turning to `COc1ccc2c3c([nH]c2c1)C(=O)c1nc(C)ccc1C3=O`, the growth was 67.6%.
Still for that read-out and setting: to `CCN(C(=O)N1CCN(c2cc3c(cc2F)c(=O)c(C(=O)O)cn3C2CC2)CC1)c1nc(-c2ccc(Cl)cc2)cs1` belongs 3.1% (active).
Consider `CCCNC(=O)Oc1ccc(/C(=C(/C)Cc2ccc(OC)cc2)c2ccc(OCCCN(C)C)cc2)cc1`, for which the growth was 97.6%.
For `CC(=O)OCc1nc(C#N)c(N(C)C)o1`, the growth was 84.7%.
For the molecule `Cn1ccnc1C(=O)C(=O)Nc1ccc(CC(=O)Nc2ccccc2)cc1`, the growth was 103%.
Consider `O=C(CN1C(=O)CCC1=O)Nc1ncc(Cc2ccc(F)cc2)s1`, for which the growth was 105%.
With `CNc1nc(S(=O)c2ccc(C#N)cc2)nc2ccccc12` (stereo not given), the growth is 86%.
For the molecule `Cn1c(-c2ccc(Br)cc2)c(O)c(=O)c2c(F)cccc21`, the growth was 62.3%.
For the molecule `CCN(CC)CCCN1C(=O)c2c(c(C)c3c(oc4cc(O)ccc43)c2C)C1=O`, the growth was 104%.
With `Cn1ccc2c3c(ccc21)CC3=O`, the growth is 92.6%.
In the case of `O=C1N[C@@H]2NC(=[N+]3CCOCC3)N[C@@H]2N1`, the growth is 98.3%.
Regarding `CCCCCOc1ccc(C(=O)/C(Br)=C/C(=O)O)cc1`, the growth is 86.2%.
As for `O=C(/C=C/c1ccccc1)c1cccc(OCCCOc2cccc(C(=O)/C=C/c3ccccc3)c2)c1`, the growth is 92%.
Turning to `O=C(Cc1ccccc1)Nc1nc(O)c(/C=C2\C(=O)C=Cc3ccccc32)s1`, the growth is 66.8%.
The same measure, in the same setting: under `Nc1c(C(=O)Nc2ccncc2)sc2nc3c(cc12)CCCCCC3` stands 54.8%.
Still for that read-out and setting: to `COc1ccc(C(=O)Nc2cccc(C3CC(=O)c4c(cc(OC)c(OC)c4OC)O3)c2)cc1` (stereo not given) belongs -2.96% (active); to `O=C(c1cc2ccccc2o1)c1nn(-c2ccccc2)/c(=N/N=Cc2cn(-c3ccccc3)nc2-c2cc3ccccc3oc2=O)s1`, 116%; to `CCCCCCCCCCCCCCCCCCOc1ccccc1CC(=O)NCC[N+]1(C)CCCC1`, 71.5%.
Take `O=C(CSc1nc(-c2ccccc2)[nH]c1S(=O)(=O)c1ccccc1)NC1CC1`: the growth was 72.9%.
Take `CC(C)N1CCN(Cc2ccc3c(NNC(=O)c4ccccc4)nc4cc(F)ccc4n23)CC1`: the growth is -15.8% (active).
As for `O=S(=O)(NCCCNc1nccc(-c2c(-c3ccc(F)c(O)c3)nc3occn23)n1)c1ccccc1`, the growth was 101%.
As for `COc1cc(-c2csc(NC(=O)c3cc(-n4cnc(C)c4)cc(C(F)(F)F)c3)n2)cc(OC)c1OC`, the growth was 60.6%.
As to `COc1cc2c(c(OC)c1OC)CCC(c1cccc(C(=O)Nc3cccc(Br)c3)c1)O2` (stereo not given), the growth was 28.8%.
Take `Cc1nn(-c2ccccc2)c(Oc2ccccn2)c1-c1nc2ccccc2s1`: the growth was 106%.
`CSc1nnc(-c2cnn3c2NC(c2ccccc2)C3)n1-c1ccc(C(F)(F)F)cc1` (stereo not given): the growth was 46.8%.
Turning to `Cc1ccc(-c2cc(-c3ccc(Cl)cc3)nc(NC(=O)c3cccnc3)n2)cc1`, the growth is 111%.
Same read-out and setting: to `CC1=C(C(=O)OC(C)C)C(c2ccc3c(c2)OCO3)NC(=S)N1` (stereo not given) belongs 109%; to `CCOC(=O)c1c2c(n3ccc(C)cc13)C(=O)c1ccccc1C2=O`, 83.8%; to `O=S(=O)(NCCNc1cc(-c2c(-c3cccc(O)c3)nc3sccn23)ccn1)c1ccc(C(F)(F)F)cc1`, 40.2%.
Consider `Cc1nc2ncnc(Cl)c2[nH]1`, for which the growth is 97.3%.
In the case of `N#Cc1nn(-c2cc(=O)[nH]c3ccc(Cl)cc23)c(N)c1C#N`, the growth is 116%.
In the case of `C#COc1cccc(Nc2ncnc3ncc(NC(=O)CCl)cc23)c1`, the growth is 61.8% [6.25 µM].
For the molecule `COC(=O)[C@]1(C)CCC[C@]2(C)[C@H]3C[C@H]4C(C(C)C)=C[C@]3(CC[C@H]21)[C@H]1[C@@H]4[C@@H](OCCC#N)CC[C@@H]1OCCC#N`, the growth is 66.8%.

Source of the values: PubChem BioAssay (NCI).
